Assay results as given in PubChem BioAssay (NCI).
About 83,000 compounds went through this panel and 20% of them were active in at least one assay; those are over-represented in the sample as a whole.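 Plates (96-well) were seeded with cells, treated with compound at one concentration, and incubated for 48 hours before percent growth was determined.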 A number with no mark means an inactive call. Active and inactive are the calls of the source. How the source made its calls: active means growth percent below 10; inactive means the rest.

Experiments:
Test in all cases: NCI-60 one-dose screen, 48 h (100 = growth as untreated, 0 = no growth, -100 = all killed)
Details in all cases: 10 µM unless noted
BT-549 breast = system: BT-549 breast
MDA-MB-435 melanoma = system: MDA-MB-435 melanoma
SW-620 colon = system: SW-620 colon
MCF7 breast = system: MCF7 breast
HCT-116 colon = system: HCT-116 colon
HCC-2998 colon = system: HCC-2998 colon
KM12 colon = system: KM12 colon

Row | SMILES | growth (BT-549 breast) | growth (MDA-MB-435 melanoma) | growth (SW-620 colon) | growth (MCF7 breast) | growth (HCT-116 colon) | growth (HCC-2998 colon) | growth (KM12 colon)
1 | Cc1ccc(C(O)C2=CC(=O)c3ccccc3C2=O)cc1 (configuration not stated) | 63.1% | 102% | 95% | 87.1% | 91.7% | 101% | 96%
2 | O=C(CSc1nc2c(n1Nc1ccccc1)-c1ccccc1SC2)Nc1nc(-c2ccc(Cl)cc2)cs1 | 93.9% | 61% | 28.2% | 68.9% | 36.9% | 102% | 48.5%
3 | CCCCCCCCCCCCCCCCCC1=NC(C)(C)CN1CCO | 58.9% | -60.1% (active) | -60.4% (active) | -59.5% (active) | -67% (active) | -87.6% (active) | -76.3% (active)
4 | C=C1CC[C@@H]2[C@](C)(COC(C)=O)[C@H](OC(C)=O)CC[C@@]2(C)[C@@H]1CC(Nc1ccc(S(=O)(=O)Nc2cc(C)on2)cc1)C1=CCOC1=O (some centres not stated) | 27.2% | 35% | 14.7% | 12.3% | -1.13% (active) | 68.3% | 30.5%
5 | O=C(Nc1ccc(Cl)cc1)Nc1ccc(Nc2nncc3ccccc23)cc1 | 15.7% | 13.7% | 27% | 5.46% (active) | 15.2% | 30.7% | 18.9%
6 | CN1CCN(Cc2ccc(NC(=O)c3[nH]ncc3Nc3ccnc4ccnn34)cc2)CC1 | 74.1% | 56.1% | 70.1% | 35.9% | 33.7% | 68.7% | 32.7%
7 | COc1cc2c(cc1OCCCCCn1c(-c3ccc(OCc4ccccc4)cc3)nc3cc(N4CCOCC4)ccc31)N=C[C@@H]1CCCN1C2=O | 1.75% (active) | -9.74% (active) | 0% (active) | -3.99% (active) | 2.97% (active) | 4.97% (active) | -26.7% (active)
8 | O=C1/C(=C/c2ccc([N+](=O)[O-])o2)Oc2ccc(Br)cc21 | -54.1% (active) | -40.7% (active) | -70.5% (active) | 16.7% | -64% (active) | 102% | 87.1%
9 | Cc1nn(-c2ccccc2)c2ncc3c(c12)C(=O)N(Cc1ccccc1)C3=O | 76.4% | 90.7% | 61% | 58.8% | 10.5% | 63% | 85.8%
10 | COc1ccc(/C=C2\COc3ccc(O)c(O)c3C2=O)cc1OC | 29.4% | -0.882% (active) | 4.03% (active) | 13% | -24.8% (active) | 46.1% | 10.4%
11 | COC1=CC(c2ccc[nH]2)=N/C1=C\c1[nH]c(C)c(C(=O)CCC(=O)Oc2ccc3c(c2)CCC2C3CC[C@]3(C)C(=O)CC[C@@H]23)c1C (some centres not stated) | 70.2% | 93.7% | 27.9% | 50.2% | 20.3% | 79.8% | 53.6%
12 | COc1ccc(C2=NNC(c3cc(Cc4ccc(O)c(C5CC(c6ccc(OC)cc6)=NN5)c4)ccc3O)C2)cc1 (configuration not stated) | 58.1% | 12.1% | 30.3% | 26.1% | 28.3% | 55.5% | 55.4%
13 | O=C1N(C2CCCCC2)C(=O)N1C1CCCCC1 | 33.6% | 57.4% | 48.5% | 42.9% | 44.2% | 49.3% | 7.4% (active)
14 | Clc1ccccc1[C@@H]1C[C@@H]2Cc3cc(Br)c4ccccc4c3N1O2 | 50.1% | -32% (active) | 16.6% | 12.7% | 20.3% | 56.4% | 33.5%
15 | Cc1cc(O)c2c(c1)C[C@H]1[C@@H]3CC[C@H]4CC(=O)CC[C@]4(C)[C@H]3CC(=O)[C@]21C | 91.4% | 91.1% | 103% | 95.6% | 77.1% | 87.9% | 81.2%
16 | CCOC(=O)C1C(=O)OC2CCCCC21 (configuration not stated) | 97.5% | 114% | 110% | 95.4% | 101% | 106% | 109%
17 | CCOC(=O)c1c(C)c(C(=O)OCC)n(C)c1C | 91.5% | 101% | 94.5% | 127% | 97.9% | 110% | 112%
18 | COc1ncc(-c2ccc3nccc(C#CCN4CCN(S(C)(=O)=O)CC4)c3c2)cc1NS(=O)(=O)c1ccc(F)cc1F | -17.6% (active) | -23% (active) | 0.433% (active) | 6.88% (active) | -10.4% (active) | -37% (active) | -57.2% (active)

Row | SMILES | growth (BT-549 breast) | growth (MDA-MB-435 melanoma) | growth (SW-620 colon) | growth (MCF7 breast) | growth (HCT-116 colon) | growth (HCC-2998 colon) | growth (KM12 colon)
19 | O=C(CCc1nnc2sc(-c3ccc(Cl)cc3Cl)nn12)c1nc2ccccc2[nH]1 | -28.2% (active) | -39.7% (active) | -34.3% (active) | -40.7% (active) | -84.7% (active) | -90.3% (active) | -27% (active)
20 | O=C(N1CCC(CN=c2cc3n(-c4ccc(Cl)cc4)c4ccccc4nc-3cc2Nc2ccc(Cl)cc2)CC1)N1CC1 | -82.5% (active) | -29.4% (active) | -83% (active) | -71.6% (active) | -70.9% (active) | -75.9% (active) | -63.7% (active)
21 | Clc1ccc2c(Nc3ccc4oc(NCCN5CCCC5)nc4c3)ccnc2c1 | 95.1% | 101% | 78.4% | 68.9% | 55.7% | 76% | 81.7%
22 | Cc1cc(=O)n2n1-c1ccc(Cl)cc1NC(=O)C2 | 104% | 88.2% | 109% | 94.1% | 107% | 110% | 114%
23 | O=C(Oc1ccc[nH]c1=O)c1cccc(Cl)c1 | 88.4% | 108% | 115% | 93.9% | 88.5% | 106% | 104%
24 | CCOC(=O)c1ccccc1OC(=O)NNc1ccccc1 | 48.3% | 50% | 45.6% | 50.3% | 70.8% | 40% | 55%
25 | CN(C)CCCN1c2nc3ccccc3cc2Sc2cc3ccccc3nc21 | -100% (active) | -67% (active) | -93.5% (active) | -97.9% (active) | -62.8% (active) | -71.3% (active) | -72.4% (active)
26 | COc1cccc(CCC2C(=O)CCCC2=O)c1 | 109% | 119% | 112% | 108% | 114% | 115% | 106%
27 | N#Cc1c(N)[nH]c(S)c1C#N | 99.4% | 98.4% | 107% | 92.1% | 97.9% | 95.6% | 116%
28 | CN(C)c1ccc(/C=C(\C#N)c2nc3ccccc3c(=O)[nH]2)cc1 | 87.9% | 86.7% | 82.6% | 73.5% | 76.9% | 84.8% | 79.9%
29 | Cc1nn(-c2ccc(Cl)cc2)c2nc3c(nc12)c(=O)oc1ccccc13 | 89.8% | 106% | 104% | 99.1% | 105% | 98.2% | 112%
30 | COc1ccc2c(c1)C(=O)c1c-2c(OCCN(C)C)nc2cc(OC)ccc12 | 56.6% | 18.5% | -45.8% (active) | -50% (active) | -76% (active) | -88.8% (active) | -37.4% (active)
31 | COc1ccc(C(=O)Nc2nc(-c3ccc(Cl)cc3)cs2)cc1 | 105% | 97.7% | 96.3% | 92.9% | 109% | 112% | 99.2%
32 | Cc1cc(C(C)(C)C)cc(C)c1CC1=NCCN1 | 98.3% | 100% | 108% | 113% | 112% | 96.4% | 103%
33 | O=C1C(=O)c2ccc(Br)cc2-c2cc(Br)ccc21 | 63% | 20.5% | -1.44% (active) | 0.468% (active) | -71.9% (active) | 87% | 73.1%
34 | CCOC(=O)C1=C(C)N2C(=NC3=C(CCC/C3=C\c3ccc(Cl)cc3)C2c2ccc(Cl)cc2)S1 (configuration not stated) | -44.5% (active) | -14% (active) | -59.8% (active) | -43.7% (active) | -100% (active) | -100% (active) | -73.3% (active)
35 | COc1ccc(-c2nc3sccn3c2-c2ccnc(S(C)(=O)=O)n2)cc1 | 122% | 82.7% | 91.1% | 46.2% | 79.6% | -55% (active) | 75%
36 | O=C(CCc1nnc(SCc2ccccc2)s1)c1nc2ccccc2[nH]1 | 108% | 102% | 107% | 92.1% | 95% | 101% | 110%
